{"source": "PubChem BioAssay AID720518", "about": "(National Center for Advancing Translational Sciences (NCATS), 2013)", "assay": "qHTS for Inhibitors of Cell Surface uPA Generation: Wild-type Protective Antigen (WT-PrAg) Counterscreen for Cherry-picked Compounds", "note": "Inconclusive results are not listed. Where a call stands in place of a potency, no number is given. Calls of active or inactive are those of the source. The call rests on the fitted dose curve.", "data": [{"molecule": "CC1=CC(C)C(C[N+]2(C)CCCCC2)C(C)C1", "note": "(stereo not given)", "values": [{"measurement": "Potency", "value": "inactive"}]}, {"molecule": "O=c1[nH]c(=O)n(-c2ccc(Cl)cc2)c(O)c1C=Nc1ccc(S(=O)(=O)Nc2nccs2)cc1", "values": [{"measurement": "Potency", "value": "inactive"}]}, {"molecule": "Cc1ccc2[nH]c(CN3CCN(C)C(CCO)C3)c(C)c2c1", "note": "(stereo not given)", "values": [{"measurement": "Potency", "value": "inactive"}]}, {"molecule": "C=CCOC(=O)C1=C[C@H](c2ccc(C(F)(F)F)cc2)[C@@H](CCCO)[C@H](OCC)O1", "values": [{"measurement": "Potency", "value": "inactive"}]}, {"molecule": "Cc1cccc(N2C(=O)c3cccc(Oc4ccc(Cl)cc4)c3C2=O)c1", "values": [{"measurement": "Potency", "value": "inactive"}]}, {"molecule": "CCN(CC)S(=O)(=O)c1cc(NC(=O)COC(=O)C2CCC2)ccc1C", "values": [{"measurement": "Potency", "value": "inactive"}]}, {"molecule": "Cc1ccc(NC(=O)CS(=O)Cc2nc(-c3ccc(C)cc3)oc2C)cc1", "note": "(stereo not given)", "values": [{"measurement": "Potency", "value": "inactive"}]}, {"molecule": "CCOc1ccc(-n2cnc3scc(-c4ccc(OC)c(OC)c4)c3c2=O)cc1", "values": [{"measurement": "Potency", "value": "inactive"}]}, {"molecule": "CCN(CC)S(=O)(=O)c1ccc(C(=O)Nc2nnc(COC)o2)cc1", "values": [{"measurement": "Potency", "value": "inactive"}]}, {"molecule": "COCC(=O)N1Cc2ccccc2-n2nncc2C1", "values": [{"measurement": "Potency", "value": "inactive"}]}, {"molecule": "O=C1CCCC/C1=C\\Nc1ccc(S(=O)(=O)Nc2cnc3ccccc3n2)cc1", "values": [{"measurement": "Potency", "value": "inactive"}]}, {"molecule": "CCCS(=O)(=O)c1ccc(COC(=O)Cc2ccc([N+](=O)[O-])cc2)cc1", "values": [{"measurement": "Potency", "value": "inactive"}]}, {"molecule": "Cc1cc(C)n(CCCNC(=O)c2ccc(C)o2)n1", "values": [{"measurement": "Potency", "value": "inactive"}]}, {"molecule": "CCCCn1c(C2CCCCC2)nc2cc3[nH]c(=O)c(C(C)C)nc3cc21", "values": [{"measurement": "Potency", "value": "inactive"}]}, {"molecule": "CN(C(=O)CCn1c(=S)oc2ccccc21)c1ccc(F)cc1", "values": [{"measurement": "Potency", "value": "inactive"}]}, {"molecule": "O=C(c1ccc(F)c([N+](=O)[O-])c1)N1CC2CC(C1)c1cccc(=O)n1C2", "note": "(stereo not given)", "values": [{"measurement": "Potency", "value": "inactive"}]}, {"molecule": "O=C(O)CNS(=O)(=O)c1ccc2c(c1)Cc1cc(S(=O)(=O)NCC(=O)O)ccc1-2", "values": [{"measurement": "Potency", "value": "inactive"}]}, {"molecule": "OCC[C@@H]1C[C@H](O)[C@@H](O)[C@]2(OCCc3ccccc32)O1", "values": [{"measurement": "Potency", "value": "inactive"}]}, {"molecule": "CCOc1ccccc1C(=O)NC1CCN(CC(=O)Nc2cc(OC)ccc2OC)CC1", "values": [{"measurement": "Potency", "value": "inactive"}]}, {"molecule": "Cc1c(C(=O)N2CCN(S(=O)(=O)c3cccs3)CC2)oc2ccc(F)cc12", "values": [{"measurement": "Potency", "value": "inactive"}]}, {"molecule": "COc1cc(NC(=O)COC(=O)c2cc(S(=O)(=O)N3CCCCC3)ccc2Cl)c(C)cc1[N+](=O)[O-]", "values": [{"measurement": "Potency", "value": "inactive"}]}, {"molecule": "CC(C)CN(C(=O)CN1CCC(C)CC1)c1c(N)n(CC(C)C)c(=O)[nH]c1=O", "values": [{"measurement": "Potency", "value": "inactive"}]}, {"molecule": "Cc1cnc(C(=O)OCC(=O)Nc2ccc3c(c2)OCCO3)cn1", "values": [{"measurement": "Potency", "value": "inactive"}]}, {"molecule": "COc1ccccc1N1CCN(C2CC(=O)N(c3ccccc3)C2=O)CC1", "note": "(stereo not given)", "values": [{"measurement": "Potency", "value": "inactive"}]}, {"molecule": "CCN(CC)c1ccc(C=NCCc2ccc(S(N)(=O)=O)cc2)cc1", "values": [{"measurement": "Potency", "value": "inactive"}]}, {"molecule": "Cc1nn2c(=O)cc(CSc3nc4ccccc4[nH]3)nc2s1", "values": [{"measurement": "Potency", "value": "inactive"}]}, {"molecule": "COc1ccc(NC(=O)CC(C)CC(=O)NCc2ccccc2)c(OC)c1", "note": "(stereo not given)", "values": [{"measurement": "Potency", "value": "inactive"}]}, {"molecule": "O=C(NCCOc1ccc(F)cc1)C1CCN(S(=O)(=O)c2ccccc2)CC1", "values": [{"measurement": "Potency", "value": "inactive"}]}, {"molecule": "Cc1ccc(NC(=O)CCCn2c(=S)[nH]c3ccsc3c2=O)cc1C", "values": [{"measurement": "Potency", "value": "inactive"}]}, {"molecule": "COc1ccc(Cl)cc1NC(=O)CSc1nc(=O)n(CCN(C)C)c2c1CCCC2", "values": [{"measurement": "Potency", "value": "inactive"}]}, {"molecule": "CCN(C(=O)CSc1ncnc2sccc12)c1c(N)n(Cc2ccccc2)c(=O)[nH]c1=O", "values": [{"measurement": "Potency", "value": "inactive"}]}, {"molecule": "COc1ccc(C2NC(=O)CCC2[N+](=O)[O-])c(OC)c1OC", "note": "(stereo not given)", "values": [{"measurement": "Potency", "value": "inactive"}]}, {"molecule": "Cc1cc(C)cc(NC(=O)Cc2ccc(NC3=NC4CS(=O)(=O)CC4S3)cc2)c1", "note": "(stereo not given)", "values": [{"measurement": "Potency", "value": "inactive"}]}, {"molecule": "COCCN(CCOC)c1nc(-c2ccc(C)cc2)nc2ccccc12", "values": [{"measurement": "Potency", "value": "inactive"}]}, {"molecule": "Cc1[nH]c2ccccc2c1C(=O)COC(=O)c1cccc(S(=O)(=O)N2CCCCC2)c1", "values": [{"measurement": "Potency", "value": "inactive"}]}, {"molecule": "Cc1ccc(S(=O)(=O)NNC(=O)c2ccc(F)cc2)cc1", "values": [{"measurement": "Potency", "value": "inactive"}]}, {"molecule": "Cc1ccc(C(CC(=O)N2CCCC2)c2ccccc2)c(O)c1", "note": "(stereo not given)", "values": [{"measurement": "Potency", "value": "inactive"}]}, {"molecule": "COc1cccc(C(=O)Cn2c(NCCCO)nc3ccccc32)c1", "values": [{"measurement": "Potency", "value": "inactive"}]}, {"molecule": "CCN(CC)CCCNC(=O)c1cn(C)c(=O)c2c1c1ccccc1n2C", "values": [{"measurement": "Potency", "value": "inactive"}]}, {"molecule": "CCOC(=O)C1CCN(C(=O)COC(=O)c2c(C)c(CC)nc3ccccc23)CC1", "values": [{"measurement": "Potency", "value": "inactive"}]}, {"molecule": "CCCC1=NN(C(=O)Cc2ccc(OC)cc2)C(O)(C(F)(F)F)C1", "note": "(stereo not given)", "values": [{"measurement": "Potency", "value": "inactive"}]}, {"molecule": "O=C1[C@H]2[C@@H](c3ccc(F)cc3)N3C(=O)N(c4cccc(F)c4)C(=O)[C@@]3(Cc3ccc(Cl)cc3)[C@H]2C(=O)N1C1CCCCC1", "values": [{"measurement": "Potency", "value": "inactive"}]}, {"molecule": "Cn1cnc([N+](=O)[O-])c1Sc1ccc(Br)cc1", "values": [{"measurement": "Potency", "value": "inactive"}]}, {"molecule": "Cc1ccn(CCC(=O)N2CCc3ccccc32)n1", "values": [{"measurement": "Potency", "value": "inactive"}]}, {"molecule": "O=C(C[C@H]1C[C@H](C(=O)N2CCOCC2)[C@@]2(CCC3CCCC3)c3[nH]c4cc(-c5ccco5)ccc4c3CCN2C1=O)NCc1cccc(C(F)(F)F)c1", "values": [{"measurement": "Potency", "value": "inactive"}]}]}
